Measured values: PMC10812921, “Transcriptional Coactivator BOB1 (OBF1, OCA-B) Modulates the Specificity of DNA Recognition by the POU-Domain Factors OCT1 and OCT2 in a Monomeric Configuration”

Legend:
[1] = biological target: POU1 (OCT1 POU domain) (human, UniProt P14859 260-458); test: EMSA-SELEX-seq; no BOB1; 20 mM Tris-HCl pH 7.6, 140 mM NaCl, 10% glycerol, 0.5 mM EDTA, 0.05% Triton X-100, 0.1 mg/mL BSA, 0.1 mg/mL poly(dI-dC), 5 mM DTT, room temperature, 20 min; high values mean tight binding; conditions: protein: recombinant; dsDNA, one strand shown
Sequence of POU1 (OCT1 POU domain) (P14859 260-458): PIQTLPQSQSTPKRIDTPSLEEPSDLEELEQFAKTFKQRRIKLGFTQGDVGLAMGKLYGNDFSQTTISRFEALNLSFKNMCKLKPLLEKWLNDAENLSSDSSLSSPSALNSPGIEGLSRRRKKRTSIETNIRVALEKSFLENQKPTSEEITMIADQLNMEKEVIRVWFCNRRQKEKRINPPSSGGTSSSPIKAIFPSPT
Method in brief: (§1)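 Tagged POU-domain proteins were expressed in E. coli BL21, purified under denaturing conditions and renatured. Then 30 ng was mixed with 300 ng of a PCR-amplified double-stranded random 35-nt library, with or without 28 ng coactivator protein, in 20 μL Tris–HCl pH 7.6 binding buffer for 20 min at RT. Complex bands were cut from native 6% PAGE, eluted and PCR-amplified over four rounds, then Illumina-sequenced. Binding preference is the percentage of sequenced 8-mers matching a motif pattern.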

[2] = biological target: T1, POU2 (OCT2 POU domain) (human, UniProt P09086 175-386); test: as above; conditions: protein: recombinant; dsDNA, one strand shown
T1 sequence: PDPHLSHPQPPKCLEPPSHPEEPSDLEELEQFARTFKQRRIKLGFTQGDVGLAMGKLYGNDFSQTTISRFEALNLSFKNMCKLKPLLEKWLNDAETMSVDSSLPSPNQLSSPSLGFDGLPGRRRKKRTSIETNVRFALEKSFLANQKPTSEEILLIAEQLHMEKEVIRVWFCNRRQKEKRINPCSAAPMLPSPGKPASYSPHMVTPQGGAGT
Method in brief: as §1

[3] = biological target: POU1 (OCT1 POU domain);BOB1 (OBF1, OCA-B) (human;human, UniProt P14859;Q16633 260-458;1-256, |); test: EMSA-SELEX-seq; with BOB1 (ternary complex band); 20 mM Tris-HCl pH 7.6, 140 mM NaCl, 10% glycerol, 0.5 mM EDTA, 0.05% Triton X-100, 0.1 mg/mL BSA, 0.1 mg/mL poly(dI-dC), 5 mM DTT, room temperature, 20 min; high values mean tight binding; conditions: protein: recombinant;recombinant; copies: 1;1; dsDNA, one strand shown
Method in brief: as §1

[4] = biological target: T2, POU2 (OCT2 POU domain);BOB1 (OBF1, OCA-B) (human;human, UniProt P09086;Q16633 175-386;1-256, |); test: as above; conditions: protein: recombinant;recombinant; copies: 1;1; dsDNA, one strand shown
T2 sequence 1: T1 sequence
T2 sequence 2: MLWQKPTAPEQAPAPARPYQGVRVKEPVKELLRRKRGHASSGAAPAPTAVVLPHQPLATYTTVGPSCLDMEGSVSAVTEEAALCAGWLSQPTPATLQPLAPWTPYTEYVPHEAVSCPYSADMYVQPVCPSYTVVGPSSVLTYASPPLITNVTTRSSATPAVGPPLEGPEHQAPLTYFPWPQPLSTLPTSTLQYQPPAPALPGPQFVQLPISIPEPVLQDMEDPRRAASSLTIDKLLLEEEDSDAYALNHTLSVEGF
Method in brief: as §1

Sequence	binding signal [1]	binding signal [2]	binding signal [3]	binding signal [4]
ATTAAAAA	0.172 % of ANNNNAAN 8-mers	0.219 % of ANNNNAAN 8-mers	0.114 % of ANNNNAAN 8-mers	0.09 % of ANNNNAAN 8-mers
AAAACAAC	0.0362 % of ANNNNAAN 8-mers	0.0345 % of ANNNNAAN 8-mers	0.0609 % of ANNNNAAN 8-mers	0.0462 % of ANNNNAAN 8-mers
ACTAAAAG	0.0282 % of ANNNNAAN 8-mers	0.0368 % of ANNNNAAN 8-mers	0.0332 % of ANNNNAAN 8-mers	0.0297 % of ANNNNAAN 8-mers
ACGTGAAC	0.0153 % of ANNNNAAN 8-mers	0.0247 % of ANNNNAAN 8-mers	0.0215 % of ANNNNAAN 8-mers	0.0206 % of ANNNNAAN 8-mers
AGAAAAAA	0.0767 % of ANNNNAAN 8-mers	0.0857 % of ANNNNAAN 8-mers	0.0812 % of ANNNNAAN 8-mers	0.0561 % of ANNNNAAN 8-mers
ACCTCAAA	0.0149 % of ANNNNAAN 8-mers	0.0155 % of ANNNNAAN 8-mers	0.0191 % of ANNNNAAN 8-mers	0.0256 % of ANNNNAAN 8-mers
AATGAAAG	0.0751 % of ANNNNAAN 8-mers	0.088 % of ANNNNAAN 8-mers	0.0901 % of ANNNNAAN 8-mers	0.0718 % of ANNNNAAN 8-mers
AGCCCAAA	0.0164 % of ANNNNAAN 8-mers	0.0207 % of ANNNNAAN 8-mers	0.0156 % of ANNNNAAN 8-mers	0.0157 % of ANNNNAAN 8-mers
AAGGCAAT	0.0519 % of ANNNNAAN 8-mers	0.0489 % of ANNNNAAN 8-mers	0.057 % of ANNNNAAN 8-mers	0.0495 % of ANNNNAAN 8-mers
AGAATAAC	0.0534 % of ANNNNAAN 8-mers	0.0673 % of ANNNNAAN 8-mers	0.0312 % of ANNNNAAN 8-mers	0.0487 % of ANNNNAAN 8-mers
ATCGTAAT	0.085 % of ANNNNAAN 8-mers	0.108 % of ANNNNAAN 8-mers	0.0679 % of ANNNNAAN 8-mers	0.0768 % of ANNNNAAN 8-mers
ACCGTAAA	0.0244 % of ANNNNAAN 8-mers	0.0253 % of ANNNNAAN 8-mers	0.0226 % of ANNNNAAN 8-mers	0.0173 % of ANNNNAAN 8-mers
AGGAGAAC	0.0275 % of ANNNNAAN 8-mers	0.0363 % of ANNNNAAN 8-mers	0.0261 % of ANNNNAAN 8-mers	0.0149 % of ANNNNAAN 8-mers
ATGCAAAA	1.5 % of ANNNNAAN 8-mers	1.17 % of ANNNNAAN 8-mers	3.15 % of ANNNNAAN 8-mers	3.29 % of ANNNNAAN 8-mers
ATAGCAAG	0.032 % of ANNNNAAN 8-mers	0.0363 % of ANNNNAAN 8-mers	0.0394 % of ANNNNAAN 8-mers	0.0454 % of ANNNNAAN 8-mers
AGCAGAAA	0.0374 % of ANNNNAAN 8-mers	0.0339 % of ANNNNAAN 8-mers	0.0336 % of ANNNNAAN 8-mers	0.0281 % of ANNNNAAN 8-mers
ACAACAAC	0.0187 % of ANNNNAAN 8-mers	0.0104 % of ANNNNAAN 8-mers	0.0133 % of ANNNNAAN 8-mers	0.0124 % of ANNNNAAN 8-mers
ACGTTAAT	0.112 % of ANNNNAAN 8-mers	0.163 % of ANNNNAAN 8-mers	0.073 % of ANNNNAAN 8-mers	0.102 % of ANNNNAAN 8-mers
ACTTTAAC	0.032 % of ANNNNAAN 8-mers	0.0345 % of ANNNNAAN 8-mers	0.0304 % of ANNNNAAN 8-mers	0.0355 % of ANNNNAAN 8-mers
AATCCAAC	0.0259 % of ANNNNAAN 8-mers	0.0288 % of ANNNNAAN 8-mers	0.016 % of ANNNNAAN 8-mers	0.0223 % of ANNNNAAN 8-mers
ACGCAAAA	0.151 % of ANNNNAAN 8-mers	0.0944 % of ANNNNAAN 8-mers	0.277 % of ANNNNAAN 8-mers	0.157 % of ANNNNAAN 8-mers
ACAAGAAT	0.0454 % of ANNNNAAN 8-mers	0.0518 % of ANNNNAAN 8-mers	0.0437 % of ANNNNAAN 8-mers	0.0512 % of ANNNNAAN 8-mers
ACTTGAAT	0.0828 % of ANNNNAAN 8-mers	0.0961 % of ANNNNAAN 8-mers	0.0613 % of ANNNNAAN 8-mers	0.071 % of ANNNNAAN 8-mers
AAGCGAAA	0.0358 % of ANNNNAAN 8-mers	0.0391 % of ANNNNAAN 8-mers	0.0429 % of ANNNNAAN 8-mers	0.0289 % of ANNNNAAN 8-mers
